In PubChem BioAssay (Tox21):
“And” between values parts separate entries of the source, which are not always exact repeats. Equal values may be shown once. Records with an inconclusive call do not appear. The source made the active and inactive calls. Calls come from the whole dose curve; as a rule, active = well fitted curve in the direction sought with a large enough effect in the repeat runs; inconclusive = weak or mixed curves; inactive = no such curve, though single readings can be large; an effect the other way counts as inactive or inconclusive.

Columns and labels:
[1] = qHTS RealTime-Glo MT Cell Viability Assay in HEK293 cells - 16 hour (AID 1224872); note: top concentration of the series differs between compounds; nearly all actives have a fitted effect of over 50% in size
Summary of the method: (§1)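 Tox21 10K qHTS, HEK293, 600 cells/well, RealTime-Glo reagent co-dispensed with cells; 5 h preincubation, compound by pintool, 37 C, luminescence at 0–40 h.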

[2] = qHTS RealTime-Glo MT Cell Viability Assay in HepG2 cells - 8 hour (AID 1224873); note: nearly all actives have a fitted effect of over 55% in size
Summary of the method: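 HepG2 cells (600/well) mixed with RealTime-Glo MT reagent, settled 5 h at 37 C/5% CO2 before compound addition. Nonlytic NanoLuc luminescence from viable-cell prosubstrate reduction read repeatedly during 40 h treatment at 37 C.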

[3] = qHTS RealTime-Glo MT Cell Viability Assay in HEK293 cells - 40 hour (AID 1224874); conditions: RealTime-Glo luminescence; max response: active compounds read low; note: nearly all actives have a fitted effect of over 50% in size
Summary of the method: (§2)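 Real-time viability in HEK293: signal arises when living cells convert a prosubstrate for NanoLuc in the medium, so luminescence tracks viable cell number. Compound (23 nL, DMSO) added 5 h post-seeding; kinetic reads at 0–40 h, 37 C.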

[4] = A CellTox Green Cytotoxicity Assay to monitor cytotoxicity in HEK293 cells - 24 hour (AID 1224875); note: series mostly up to about 77 µM; nearly all actives have a fitted effect of over 45% in size
Summary of the method: (§3)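 Cells (HEK293, 600/well) and dye reagent are dispensed together. After 5 h at 37 C, 23 nL compound is pinned in. Plates stay at 37 C for 40 h with fluorescence read at 0h, 8h, 16h, 24h, 32h and 40h.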

[5] = A CellTox Green Cytotoxicity Assay to monitor cytotoxicity in HepG2 cells - 16 hour (AID 1224876); note: nearly all actives have a fitted effect of over 45% in size
Summary of the method: (§4)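 Cells and non-lytic dye reagent are dispensed together (600 HepG2 cells/well) and incubated 5 h before DMSO compound transfer. Kinetic fluorescence is then recorded in the same wells during 40 h at 37 C.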

[6] = qHTS RealTime-Glo MT Cell Viability Assay in HepG2 cells - 32 hour (AID 1224877); note: nearly all actives have a fitted effect of over 55% in size
Summary of the method: (§5)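 Cells + NanoLuc/prosubstrate dispensed (600 cells/well) → 5 h at 37 C/5% CO2 → compounds in DMSO transferred → 40 h incubation at 37 C, luminescence read at 0, 8, 16, 24, 32, 40 h.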

[7] = A CellTox Green Cytotoxicity Assay to monitor cytotoxicity in HepG2 cells - 24 hour (AID 1224878); note: nearly all actives have a fitted effect of over 45% in size
Summary of the method: as §4

[8] = A CellTox Green Cytotoxicity Assay to monitor cytotoxicity in HepG2 cells - 40 hour (AID 1224879); note: nearly all actives have a fitted effect of over 40% in size
Summary of the method: as §4

[9] = qHTS RealTime-Glo MT Cell Viability Assay in HEK293 cells - 0 hour (AID 1224880); note: top concentration of the series differs between compounds; nearly all actives have a fitted effect of over 45% in size
Summary of the method: as §2

[10] = A CellTox Green Cytotoxicity Assay to monitor cytotoxicity in HEK293 cells - 32 hour (AID 1224881); note: nearly all actives have a fitted effect of over 40% in size
Summary of the method: as §3

[11] = A CellTox Green Cytotoxicity Assay to monitor cytotoxicity in HepG2 cells - 0 hour (AID 1224882); note: nearly all actives have a fitted effect of over 35% in size
Summary of the method: as §4

[12] = A CellTox Green Cytotoxicity Assay to monitor cytotoxicity in HepG2 cells - 32 hour (AID 1224883); note: nearly all actives have a fitted effect of over 50% in size
Summary of the method: as §4

[13] = A CellTox Green Cytotoxicity Assay to monitor cytotoxicity in HEK293 cells - 8 hour (AID 1224884); note: nearly all actives have a fitted effect of over 35% in size
Summary of the method: as §3

[14] = qHTS RealTime-Glo MT Cell Viability Assay in HepG2 cells - 16 hour (AID 1224885); note: nearly all actives have a fitted effect of over 50% in size
Summary of the method: as §5

[15] = qHTS RealTime-Glo MT Cell Viability Assay in HEK293 cells - 8 hour (AID 1224887)
Summary of the method: as §2

[16] = A CellTox Green Cytotoxicity Assay to monitor cytotoxicity in HEK293 cells - 16 hour (AID 1224888); note: nearly all actives have a fitted effect of over 35% in size
Summary of the method: as §3

[17] = qHTS RealTime-Glo MT Cell Viability Assay in HepG2 cells - 0 hour (AID 1224889); note: nearly all actives have a fitted effect of over 50% in size
Summary of the method: as §5

[18] = A CellTox Green Cytotoxicity Assay to monitor cytotoxicity in HepG2 cells - 8 hour (AID 1224890); note: nearly all actives have a fitted effect of over 45% in size
Summary of the method: as §4

[19] = qHTS assay to identify small molecule antagonists of the estrogen receptor alpha (ER-alpha) signaling pathway using the BG1 cell line in the presence of 0.1 nM 17-beta-estradiol - cell viability counter screen (AID 1259241); note: nearly all actives have a fitted effect of over 40% in size
Summary of the method: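 Live-cell protease activity (CellTiter-Fluor fluorescence, 30 min) was read in the same wells after VM7Luc4E2 cells had been exposed to compounds with 0.1 nM 17beta-estradiol for 22 hr at 37C.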

[20] = qHTS RealTime-Glo MT Cell Viability Assay in HEK293 cells - 24 hour (AID 1224886)
Summary of the method: as §1
% is set by controls: 0 for no effect and ±100 for the full control effect.

COC1=CC(=O)O[C@@H](/C=C/c2ccccc2)C1
inactive: Potency [1] | outcome [2] | max response [3] -17.5% | Potency [4] | Potency [5] | Potency [6] | Potency [7] | Potency [8] | outcome [9] | Potency [10] | outcome [11] | Potency [12] | Potency [13] | Potency [14] | Potency [15] | Potency [16] | outcome [17] | Potency [18] | outcome [19]

O=C(Cl)c1ccccc1
inactive: Potency [1] | outcome [2] | max response [3] -3.78% | Potency [4] | Potency [5] | Potency [6] | Potency [7] | Potency [8] | outcome [9] | Potency [10] | outcome [11] | Potency [12] | Potency [13] | Potency [14] | Potency [20] | Potency [16] | Potency [18] | outcome [19]

Cc1ccc2c(c1)C1CN(C)CCC1N2 (configuration not stated)
inactive: activity change, negative = cytotoxicity [1] -1.2% [at 15.8 µM] | viability change, negative = cytotoxic [2] -2.24% [at 15.8 µM] | max response [3] 2.17% | activity change [4] 0.918% [at 15.8 µM, active compounds read high] | cytotoxicity increase [5] 12.2% [at 15.8 µM] | activity change, negative = cytotoxic [6] -0.204% [at 15.8 µM] | cytotoxicity [7] 11.8% [at 15.8 µM] | cytotoxicity increase [8] 15.6% [at 15.8 µM] | activity change, negative = cytotoxicity [9] -0.907% [at 15.8 µM] | cytotoxicity increase [10] -4.65% [at 15.8 µM] | cytotoxicity [11] -0.534% [at 15.8 µM] | cytotoxicity increase [12] 14.3% [at 15.8 µM] | cytotoxicity increase [13] -1.28% [at 15.8 µM] | activity change, negative = cytotoxic [14] -6.11% [at 15.8 µM] | activity change, negative = cytotoxicity [15] 1.42% [at 15.8 µM] | activity change [16] -0.0479% [at 15.8 µM, active compounds read high] | activity change, negative = cytotoxicity [17] -0.0575% [at 15.8 µM] | cytotoxicity increase [18] 11.9% [at 15.8 µM] | activity change, negative = cytotoxicity [19] -3.08% [at 19 µM]

CCCC(C)C1(CC)C(=O)N=C(S)NC1=O (configuration not stated)
inactive: Potency [1] | outcome [2] | max response [3] 1.79% | Potency [4] | Potency [5] | Potency [6] | Potency [7] | Potency [8] | outcome [9] | Potency [10] | outcome [11] | Potency [12] | Potency [13] | Potency [14] | Potency [20] | Potency [16] | outcome [17] | Potency [18] | outcome [19]

CCOC(=O)COc1ccc(Cl)cc1Cl
inactive: Potency [1] | outcome [2] | max response [3] -3.04% | Potency [4] | Potency [5] | Potency [6] | Potency [7] | Potency [8] | outcome [9] | Potency [10] | outcome [11] | Potency [12] | Potency [13] | Potency [20] | Potency [16] | outcome [17] | Potency [18] | outcome [19]

CCOP(=O)(CN(CCO)CCO)OCC
inactive: Potency [1] | outcome [2] | max response [3] 1.2% | Potency [4] | Potency [5] | Potency [6] | Potency [7] | Potency [8] | outcome [9] | Potency [10] | outcome [11] | Potency [12] | Potency [13] | Potency [14] | Potency [20] | Potency [16] | Potency [18] | outcome [19]

C=C1C[C@@H]2[C@H](CC[C@]3(C)C(=O)CC[C@@H]23)[C@@]2(C)C=CC(=O)C=C12
inactive: Potency [1] | outcome [2] | max response [3] 0.138% | Potency [4] | Potency [5] | Potency [6] | Potency [7] | Potency [8] | outcome [9] | Potency [10] | outcome [11] | Potency [12] | Potency [13] | Potency [14] | Potency [20] | Potency [16] | Potency [18] | outcome [19]

CNC(=O)Oc1ccccc1C(C)C
inactive: Potency [1] | outcome [2] | max response [3] 3.33% | Potency [4] | Potency [5] | Potency [6] | Potency [7] | Potency [8] | outcome [9] | Potency [10] | outcome [11] | Potency [12] | Potency [13] | Potency [20] | Potency [15] | Potency [16] | Potency [18] | outcome [19]

CCN[C@H](C)Cc1cccc(C(F)(F)F)c1
inactive: Potency [1] | outcome [2] | max response [3] -6.31% | Potency [4] | Potency [5] | Potency [6] | Potency [7] | Potency [8] | outcome [9] | Potency [10] | outcome [11] | Potency [12] | Potency [14] | Potency [16] | Potency [18] | outcome [19]

C=CCC1(C(C)CC)C(=O)NC(=O)NC1=O (configuration not stated)
inactive: Potency [1] | outcome [2] | max response [3] 5.74% | Potency [4] | Potency [5] | Potency [6] | Potency [7] | Potency [8] | outcome [9] | Potency [10] | outcome [11] | Potency [12] | Potency [13] | Potency [14] | Potency [15] | Potency [16] | outcome [17] | Potency [18] | outcome [19]

O=C(NC(O)C(Cl)(Cl)Cl)NC(O)C(Cl)(Cl)Cl (configuration not stated)
inactive: Potency [1] | outcome [2] | max response [3] 0.623% | Potency [4] | Potency [5] | Potency [6] | Potency [7] | Potency [8] | outcome [9] | Potency [10] | outcome [11] | Potency [12] | Potency [13] | Potency [15] | Potency [16] | outcome [17] | Potency [18] | outcome [19]

O=C/C=C/c1ccco1
inactive: Potency [1] | outcome [2] | max response [3] 3.04% | Potency [4] | Potency [5] | Potency [6] | Potency [7] | Potency [8] | outcome [9] | Potency [10] | outcome [11] | Potency [12] | Potency [13] | Potency [15] | Potency [16] | outcome [17] | Potency [18]

C/C(=N\NC(=O)Nc1cc(F)cc(F)c1)c1ncccc1C(=O)O
inactive: Potency [1] | outcome [2] | max response [3] -7.58% and 0.112% | Potency [4] | Potency [5] | Potency [6] | Potency [7] | Potency [8] | outcome [9] | Potency [10] | outcome [11] | Potency [12] | Potency [13] | Potency [14] | Potency [15] | Potency [16] | outcome [17] | Potency [18] | outcome [19]

CC(C)(N)Cc1ccc(Cl)cc1
inactive: Potency [1] | outcome [2] | max response [3] 6.61% | Potency [4] | Potency [5] | Potency [6] | Potency [7] | Potency [8] | outcome [9] | Potency [10] | outcome [11] | Potency [12] | Potency [13] | Potency [14] | Potency [15] | Potency [16] | outcome [17] | Potency [18] | outcome [19]

BrCc1ccc(Br)cc1
inactive: Potency [1] | outcome [2] | max response [3] 4.4% | Potency [4] | Potency [5] | Potency [6] | Potency [7] | Potency [8] | outcome [9] | Potency [10] | outcome [11] | Potency [12] | Potency [13] | Potency [14] | Potency [20] | Potency [16] | Potency [18]
